# In PubChem BioAssay (EPA / NIEHS):
# Results filed as inconclusive are left out. The source made the active and inactive calls. Rule for the calls: active = hit-call score of the fitted dose curve at least 0.9, where 1 is the maximum; inconclusive = response in the unintended direction; inactive = score below 0.9.
# Test: ACEA_ER_AUC_viability: ACEA Biosciences xCELLigence Real-Time Cell Analysis on Estrogen Receptor Agonism for Viability (AID 2283782);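 note: continuous compound exposure with impedance area under curve over 80 h; hit means loss of impedance signal meaning reduced cell growth or viability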
# Method in brief: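 T-47D human breast cells in phenol red-free RPMI1640 with 10% charcoal-stripped FBS were dosed with an 8-point 1:4 dilution series from 100 uM top final concentration, in duplicate. Impedance-based growth was followed for 80 h; AUC analysed versus DMSO.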
Compound,outcome,AC50
CC(c1cc(C(C)(C)C)cc(C(C)(C)C)c1O)c1cc(C(C)(C)C)cc(C(C)(C)C)c1O,inactive,
CC1CC(=O)CC(C)(C)C1 (stereo not drawn),inactive,
C=C(C)C(=O)OCC(O)COc1ccc(C(C)(C)c2ccc(OCC(O)COC(=O)C(=C)C)cc2)cc1 (stereo not drawn),,30.3 µM (active)
CC(=O)CC(=O)Nc1ccccc1C,inactive,
C=CCOC(=O)c1ccc(C(=O)OCC=C)c(C(=O)OCC=C)c1,inactive,
[Cl][Sc]([Cl])[Cl],inactive,
CC(C)CO,inactive,
C/C=C/C=C/CCCCCCCO,,79.4 µM (active)
CC(=O)c1ccccc1O,inactive,
O=C1c2ccccc2C(=O)c2cc(S(=O)(=O)O)ccc21,inactive,
CC/C=C\C/C=C\C/C=C\CCCCCCCC(=O)OC,inactive,
CCC(=O)C1CC(C(C)C)CC=C1C (stereo not drawn),inactive,
CCCCC1CCC(=O)O1 (stereo not drawn),,60.6 µM (active)
Cc1noc(NS(=O)(=O)c2ccc(N)cc2)c1C,inactive,
C=CC(C)(CCC=C(C)C)OC(=O)C=Cc1ccccc1 (stereo not drawn),,83.6 µM (active)
O=C(Cl)c1c(Cl)c(Cl)c(C(=O)Cl)c(Cl)c1Cl,inactive,
Oc1c(Cl)cc(Cl)c(Cl)c1Cl,,90.9 µM (active)
Nc1ccc(O)c([N+](=O)[O-])c1,,85.7 µM (active)
CC(=O)OC1CCCCC1,,40.3 µM (active)
N#CC1(N)CCCCC1,inactive,
CCOC(=O)CC(=O)c1ccccc1,,50 µM (active)
CC(C)OC(=O)c1ccccc1,inactive,
O=C(O[C@@H]1Cc2c(O)cc(O)cc2O[C@@H]1c1cc(O)c(O)c(O)c1)c1cc(O)c(O)c(O)c1,,61 µM (active)
